Results as given in PubChem BioAssay (Tox21).
Values joined by “and” are separate entries in the source; they are usually repeats but may differ in a detail not shown here. Identical values can stand only once. Results filed as inconclusive are left out. A call without a number means that no potency is given here. A number with no mark means an inactive call. Active and inactive are the calls of the source. Calls come from the whole dose curve; as a rule, active = well fitted curve in the direction sought with a large enough effect in the repeat runs; inconclusive = weak or mixed curves; inactive = no such curve, though single readings can be large; an effect the other way counts as inactive or inconclusive.

Experiment: qHTS RealTime-Glo MT Cell Viability Assay in HepG2 cells - 0 hour (AID 1224889); note: nearly all actives have a fitted effect of over 50% in size; note: potency is the fitted concentration of half-maximal effect
Details: RealTime-Glo luminescence; series mostly up to 76.8 µM; activity change, negative = cytotoxicity: at the top concentration
Summary of the method: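 Cell number in HepG2 cultures estimated from NanoLuc luminescence generated by metabolic reduction of a prosubstrate by living cells. The homogeneous, nonlytic format allowed repeated reads at 0, 8, 16, 24, 32 and 40 h of compound exposure.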

SMILES | Potency | activity change, negative = cytotoxicity
O=C(O)CCC(=O)O | inactive | –
Oc1ccc(/C=C/c2cc(O)cc(O)c2)cc1 | inactive | –
Cc1ccc(C)c(OCCCC(C)(C)C(=O)O)c1 | inactive | –
O=C(O)c1[nH]n(-c2ccc(S(=O)(=O)O)cc2)c(=O)c1N=Nc1ccc(S(=O)(=O)O)cc1 | – | -15.8% [at 35.3 µM]
CC(O)CN(CCN(CC(C)O)CC(C)O)CC(C)O (stereo not drawn) | inactive | –
CCCCCCCCCCCCCCCC(=O)O | inactive | –
O=C(O)C(=O)O | inactive | –
NC(=O)c1cnccn1 | inactive | –
Cc1ccccc1C(OCCN(C)C)c1ccccc1 (stereo not drawn) | inactive | –
c1ccc2[nH]ccc2c1 | inactive | –
CC(C)(Oc1ccc(C2CC2(Cl)Cl)cc1)C(=O)O (stereo not drawn) | inactive | –
CCCC(CCC)C(=O)O | inactive | –
O=C(O)CS | inactive | –
COc1c2occc2cc2ccc(=O)oc12 | inactive | –
O=c1ccc2ccccc2o1 | inactive | –
CCC1(c2ccccc2)C(=O)NCNC1=O | inactive | –
CCCNC(=O)NS(=O)(=O)c1ccc(Cl)cc1 | inactive | –
O=c1cc[nH]c(=S)[nH]1 | inactive | –
NC(=O)c1ccccc1O | inactive | –

SMILES | Potency | activity change, negative = cytotoxicity
Cn1cc[nH]c1=S | inactive | –
Cn1c(=O)c2[nH]cnc2n(C)c1=O | inactive | –
Cc1cc(=O)[nH]c(=S)[nH]1 | inactive | –
COc1ccc2[nH]cc(CCNC(C)=O)c2c1 | inactive | –
CC(C)[C@@H]1CC[C@@H](C)C[C@H]1O | inactive | –
Nc1ccn([C@H]2CC[C@@H](CO)O2)c(=O)n1 | inactive | –
CC(=O)OCC(COC(C)=O)OC(C)=O | inactive | –
O=C(O)c1cc(N=Nc2ccc(S(=O)(=O)Nc3ccccn3)cc2)ccc1O | 11 µM (active) and 21.9 µM (active) | –
O=C1NC(=O)c2ccccc21 | inactive | –
O=C(C1CCCCC1)N1CC(=O)N2CCc3ccccc3C2C1 (stereo not drawn) | inactive | –
Cc1ccc(S(=O)(=O)NC(=O)NN2CCCCCC2)cc1 | inactive | –
O=C(O)c1cccc([N+](=O)[O-])c1 | inactive | –
CC(=O)NS(=O)(=O)c1ccc(N)cc1 | inactive | –
O=C(O)c1cccnc1 | inactive | –
CC(O)CO (stereo not drawn) | inactive | –
CCCC(O)C(CC)CO (stereo not drawn) | inactive | –
O=C(O)/C=C\C(=O)O | inactive | –
CC(=O)Nc1nnc(S(N)(=O)=O)s1 | inactive | –

Experiment: A CellTox Green Cytotoxicity Assay to monitor cytotoxicity in HepG2 cells - 8 hour (AID 1224890); note: nearly all actives have a fitted effect of over 45% in size
Details: CellTox Green fluorescence; series mostly up to 76.8 µM; cytotoxicity increase: at the top concentration
Summary of the method: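 Cytotoxicity was tracked as dead-cell DNA fluorescence in HepG2 cells treated with test compounds at 37 C; each time-point value comes from one kinetic series spanning 0, 8, 16, 24, 32 and 40 h.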

SMILES | Potency
Cc1ccccc1C(OCCN(C)C)c1ccccc1 (stereo not drawn) | inactive
O=c1ccc2ccccc2o1 | inactive
CCC1(c2ccccc2)C(=O)NCNC1=O | inactive
CCCNC(=O)NS(=O)(=O)c1ccc(Cl)cc1 | inactive
Cc1cc(=O)[nH]c(=S)[nH]1 | inactive
COc1ccc2[nH]cc(CCNC(C)=O)c2c1 | inactive
O=C(C1CCCCC1)N1CC(=O)N2CCc3ccccc3C2C1 (stereo not drawn) | inactive
O=C(O)c1cccc([N+](=O)[O-])c1 | inactive
CC(=O)NS(=O)(=O)c1ccc(N)cc1 | inactive
O=C(O)c1cccnc1 | inactive
O=C(O)/C=C\C(=O)O | inactive

Experiment: qHTS assay to identify small molecule antagonists of the estrogen receptor alpha (ER-alpha) signaling pathway using the BG1 cell line in the presence of 0.1 nM 17-beta-estradiol - cell viability counter screen (AID 1259241); note: nearly all actives have a fitted effect of over 40% in size; note: potency is the fitted concentration of half-maximal effect
Details: VM7Luc4E2 (BG1) viability, CellTiter-Fluor protease, 22 h, 0.1 nM estradiol agonist added; series mostly up to 92.4 µM; activity change, negative = cytotoxicity: at the top concentration
Summary of the method: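 The cell line endogenously expresses full-length ER-alpha and carries four EREs driving luciferase. Cells are cultured 5 days hormone-free, treated 22 hr with compounds and 0.1 nM estradiol, then viability is read by fluorescence.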

SMILES | Potency
O=C(O)CCC(=O)O | inactive
Oc1ccc(/C=C/c2cc(O)cc(O)c2)cc1 | inactive
Cc1ccc(C)c(OCCCC(C)(C)C(=O)O)c1 | inactive
O=C(O)c1[nH]n(-c2ccc(S(=O)(=O)O)cc2)c(=O)c1N=Nc1ccc(S(=O)(=O)O)cc1 | 48.7 µM (active) and 28.6 µM (active)
CC(O)CN(CCN(CC(C)O)CC(C)O)CC(C)O (stereo not drawn) | inactive
CCCCCCCCCCCCCCCC(=O)O | inactive
O=C(O)C(=O)O | inactive
NC(=O)c1cnccn1 | inactive
Cc1ccccc1C(OCCN(C)C)c1ccccc1 (stereo not drawn) | inactive
CC(C)(Oc1ccc(C2CC2(Cl)Cl)cc1)C(=O)O (stereo not drawn) | inactive
CCCC(CCC)C(=O)O | inactive
O=C(O)CS | inactive
COc1c2occc2cc2ccc(=O)oc12 | inactive
O=c1ccc2ccccc2o1 | inactive
CCC1(c2ccccc2)C(=O)NCNC1=O | inactive
CCCNC(=O)NS(=O)(=O)c1ccc(Cl)cc1 | inactive
O=c1cc[nH]c(=S)[nH]1 | inactive
NC(=O)c1ccccc1O | inactive

SMILES | Potency
Cn1cc[nH]c1=S | inactive
Cn1c(=O)c2[nH]cnc2n(C)c1=O | inactive
Cc1cc(=O)[nH]c(=S)[nH]1 | inactive
COc1ccc2[nH]cc(CCNC(C)=O)c2c1 | inactive
CC(C)[C@@H]1CC[C@@H](C)C[C@H]1O | inactive
Nc1ccn([C@H]2CC[C@@H](CO)O2)c(=O)n1 | inactive
CC(=O)OCC(COC(C)=O)OC(C)=O | inactive
O=C(O)c1cc(N=Nc2ccc(S(=O)(=O)Nc3ccccn3)cc2)ccc1O | 24.4 µM (active) and 30.6 µM (active)
O=C1NC(=O)c2ccccc21 | inactive
O=C(C1CCCCC1)N1CC(=O)N2CCc3ccccc3C2C1 (stereo not drawn) | inactive
Cc1ccc(S(=O)(=O)NC(=O)NN2CCCCCC2)cc1 | inactive
O=C(O)c1cccc([N+](=O)[O-])c1 | inactive
CC(=O)NS(=O)(=O)c1ccc(N)cc1 | inactive
O=C(O)c1cccnc1 | inactive
CC(O)CO (stereo not drawn) | inactive
CCCC(O)C(CC)CO (stereo not drawn) | inactive
CC(=O)Nc1nnc(S(N)(=O)=O)s1 | inactive
